The sample as a whole holds a higher share of hits than the screen did.
KDM5B inh: KDM5B demethylase inhibition; Q9UGL1; KDM5B demethylase, FDH-coupled NADH fluorescence (FDH is formaldehyde dehydrogenase); Potency, µM (series often up to 57.7 µM), hits mostly inhibitors; 220,000 compounds, 2.6% hits; AID 1347165; active = well fitted inhibition curve with a large enough effect; note: nearly all actives have a fitted effect of over 70% in size
Target sequence (Q9UGL1 whole entry, looked up): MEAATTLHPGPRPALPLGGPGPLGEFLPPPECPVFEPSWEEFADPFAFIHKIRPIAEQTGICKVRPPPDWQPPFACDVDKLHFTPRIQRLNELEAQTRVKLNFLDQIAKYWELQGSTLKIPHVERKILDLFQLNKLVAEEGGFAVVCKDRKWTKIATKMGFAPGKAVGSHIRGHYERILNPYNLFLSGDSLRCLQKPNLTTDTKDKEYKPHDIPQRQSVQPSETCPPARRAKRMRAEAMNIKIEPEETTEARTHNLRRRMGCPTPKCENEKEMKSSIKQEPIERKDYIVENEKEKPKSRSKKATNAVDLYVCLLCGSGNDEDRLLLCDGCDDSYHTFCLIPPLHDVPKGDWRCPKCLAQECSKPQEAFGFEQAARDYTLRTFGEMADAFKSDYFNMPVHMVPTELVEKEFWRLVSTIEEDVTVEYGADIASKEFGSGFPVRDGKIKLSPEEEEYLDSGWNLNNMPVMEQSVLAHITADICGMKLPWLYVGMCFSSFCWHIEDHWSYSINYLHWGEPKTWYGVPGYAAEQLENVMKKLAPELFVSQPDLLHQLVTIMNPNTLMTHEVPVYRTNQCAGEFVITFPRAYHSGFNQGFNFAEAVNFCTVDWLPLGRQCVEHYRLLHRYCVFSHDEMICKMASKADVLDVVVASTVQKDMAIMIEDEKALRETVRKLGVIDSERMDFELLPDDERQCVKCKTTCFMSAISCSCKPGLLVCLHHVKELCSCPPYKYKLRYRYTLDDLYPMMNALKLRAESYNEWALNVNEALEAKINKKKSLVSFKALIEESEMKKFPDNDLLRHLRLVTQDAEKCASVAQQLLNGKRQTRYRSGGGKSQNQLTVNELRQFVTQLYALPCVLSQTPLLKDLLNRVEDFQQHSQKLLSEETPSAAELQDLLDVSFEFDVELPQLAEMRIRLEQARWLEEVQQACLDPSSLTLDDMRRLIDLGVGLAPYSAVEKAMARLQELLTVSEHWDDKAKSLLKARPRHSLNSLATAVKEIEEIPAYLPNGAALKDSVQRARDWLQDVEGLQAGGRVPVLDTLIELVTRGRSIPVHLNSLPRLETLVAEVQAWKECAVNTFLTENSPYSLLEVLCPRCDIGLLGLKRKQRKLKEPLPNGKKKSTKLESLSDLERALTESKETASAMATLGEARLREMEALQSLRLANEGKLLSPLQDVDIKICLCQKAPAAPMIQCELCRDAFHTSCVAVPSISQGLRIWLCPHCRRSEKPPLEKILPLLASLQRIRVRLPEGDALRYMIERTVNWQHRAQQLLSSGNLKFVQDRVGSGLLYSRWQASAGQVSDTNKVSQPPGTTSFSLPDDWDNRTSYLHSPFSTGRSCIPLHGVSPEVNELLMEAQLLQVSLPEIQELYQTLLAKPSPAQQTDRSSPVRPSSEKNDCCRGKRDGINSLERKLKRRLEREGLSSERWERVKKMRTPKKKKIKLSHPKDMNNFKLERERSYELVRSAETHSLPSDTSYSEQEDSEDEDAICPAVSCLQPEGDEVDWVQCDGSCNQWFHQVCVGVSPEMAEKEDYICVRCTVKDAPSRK
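Inhibition is measured as reduced NADH fluorescence generation from FDH coupling to formaldehyde release. Truncated KDM5BΔAP at 200 nM final acts on H3K4me3 peptide (12.5 µM in substrate mix) in pH 7.5 HEPES buffer with Tween-20, 30 min, room temperature.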
Hits are given with their value; i = inactive.

SMILES | KDM5B inh
N#Cc1cccc(-c2cn3c(n2)N(C(=O)c2ccccn2)CCC3)c1 | 18µM
CN(Cc1cccc(C(F)(F)F)c1)C(=O)C1CCCC1 | i
CCN(CC)C(C)CNC(=O)NC1CC1 (stereo not drawn) | i
COc1ccc(C)cc1NC(=O)C(C)OC(=O)c1ccsc1 (stereo not drawn) | i
CCc1ccccc1NC(=O)CN1CCN(C(=O)CN(C)Cc2cnn(-c3ccccc3)c2)CC1 | i
COc1ccc(C(=O)N2CCN(c3nc4cccnc4o3)CC2)cc1C#N | i
CCC(C)c1ccccc1NC(=O)c1cc(C)nc2ccccc12 (stereo not drawn) | i
COc1ccc2[nH]c(C(=O)N[C@H]3COC[C@H]3Cc3cc(C)no3)c(C)c2c1 | 22.4µM
Cc1ccc(NC(=O)O[C@@H]2CO[C@H]3[C@@H]2OC[C@@H]3Nc2nccc(-c3ccccc3)n2)cc1 | 28µM
CCC(/C=N/NC(N)=O)=C\c1ccccc1 | i
CCCNC(=O)CSc1nc2ccsc2c(=O)n1C | i
CNC(=O)c1cn2c(n1)CN(C(=O)c1ccccc1)CC2 | i
O=S(=O)(Cc1ccccc1)N1CCC(OC2CCN(Cc3cccnc3)CC2)CC1 | i
CCOC(=O)c1[nH]ncc1CN1CCOC(Cc2ccc(OC)cc2)C1 (stereo not drawn) | i
O=C(Nc1ccc(Oc2ccccc2)cc1)N[C@H]1CO[C@H]2[C@@H]1OC[C@@H]2Nc1nccc(-c2ccc(-c3ccccc3)cc2)n1 | i
COCCOc1ccc(C(C)NC(=O)Cc2cccs2)cc1OC (stereo not drawn) | i
Cc1ccc(C=Nc2ccc(C(C)(C)C)cc2)s1 | i
CCOc1cccc2cc(C(=O)NCc3ccc(OC(F)F)c(OC)c3)c(=O)oc12 | i
CSc1cccc(NC(=O)CSc2n[nH]c(-c3ccccc3Cl)n2)c1 | i
CCCCNC(=O)c1nnn2cc(C)[nH]c(=O)c12 | i
COCC1CN(C)CC12CCN(Cc1ccc(F)c(Cl)c1)CC2 (stereo not drawn) | 28µM
COCC(=O)Nc1ccc(-c2noc([C@@H]3CCCN3Cc3cccc(C#N)c3)n2)cn1 | i
COCC1CN(Cc2ccc(F)c(F)c2)CC12CCNCC2 (stereo not drawn) | i
COc1cc(CNC(=O)c2nc3nc(-c4ccccc4)c(Cl)cc3n2C)cc(OC)c1 | 35.5µM
CC(NC(=O)c1ccc(Br)cc1)C1CC2CCC1C2 (stereo not drawn) | i
SMILES | KDM5B inh
O=C(c1cc(-c2ccc(F)cc2)n[nH]1)N1CC2CC(C1)[C@H]1CCCC(=O)N1C2 (stereo partly drawn) | i
Oc1ccccc1-c1cc(C2=CCOCC2)c2cncn2c1 | 31.6µM
O=C(NC1CCS(=O)(=O)C1)C1CCN(C2=NS(=O)(=O)c3ccccc32)CC1 (stereo not drawn) | i
COc1cc2c(cc1OC)C(C[C@H]1CN(C(=O)CCc3ccccc3)CC[C@H]1CC(=O)O)=NCC2 | i
COC(=O)c1c(C)[nH]c(-c2ccccc2F)c1C1C(=O)Nc2ccccc21 (stereo not drawn) | i
CCC(C)Cn1c(CCNC(=O)c2ccco2)nc2ccccc21 (stereo not drawn) | i
COC(=O)C12C3CCC4C5C3C1C5(C(=O)OC)C42 (stereo not drawn) | i
COC(=O)C1=C(N)OC2=C(C(=O)CC(C)(C)C2)C1c1cccc(Cl)c1 (stereo not drawn) | i
CC(CCNC(=O)c1ccncc1)c1ccccc1 (stereo not drawn) | i
CCN(CC1CCCO1)C(=O)c1ccc2nc(-c3ccc(F)cc3)cn2c1 (stereo not drawn) | 22.4µM
CN1CCN(Cc2cn3c(=O)n(C)cc(-c4cccc(OC(F)(F)F)c4)c3n2)CC1 | i
Clc1ccc(CSc2nnc([C@@H]3CCCN3)o2)c(Cl)c1 | i
Cc1cc(C[C@@H]2COC[C@@H]2NC(=O)c2cnn3cc(CCO)cnc23)on1 | 28.2µM
Cc1ccc(N2CC(c3noc(-c4ccc5c(c4)OCO5)n3)CC2=O)cc1 (stereo not drawn) | 32µM
CCN(C(=O)c1occc1C)C1CC1 | i
O=C1CC(c2ccccc2)N(C(=O)CNC(=O)c2cnccn2)CCCCCN1 (stereo not drawn) | i
COc1ccnc(-c2nnc3ccc(N(C)c4ccccc4)nn23)c1 | i
CCCCCNCc1ccc(C)s1 | i
CN[C@@H](CC(C)C)c1nc(-c2cccnn2)no1 | i
Cc1noc2c(N3CCOCC3)cc(-c3cccs3)nc12 | i
COc1ccc(N2CC(c3noc(-c4ccc5c(c4)OCO5)n3)CC2=O)cc1 (stereo not drawn) | 32µM
NS(=O)(=O)c1ccc(NC(=S)Nc2ccccc2)cc1 | i
CC(C)(Oc1nn(CCN2CCOCC2)c2ccccc12)C(=O)NCc1ccncc1 | i
CN1C(=O)Cc2cc(-c3csc(-c4ccccc4)n3)ccc21 | i
CCOC(=O)c1ccc(NC(=O)c2ncoc2-c2cccc(C)c2)cc1 | i
CCOC(=O)c1oc2cc(OC)ccc2c(=O)c1-c1ccccc1OC | i
CCN(C(=O)C1CCCO1)C1CC1 (stereo not drawn) | i
COc1ccc(-c2ccnc3nc(CCC4CCCC4)nn23)cc1OC | 13µM
CCCn1nc(C(=O)Nc2nc(C)c(C(C)=O)s2)c2ccccc2c1=O | i
COc1ccc2[nH]c(C(=O)N3C[C@@H](C(N)=O)[C@H](c4n[nH]c(C)n4)C3)cc2c1 | 28µM
